High-throughput results deposited in PubChem by National Center for Advancing Translational Sciences (NCATS).
An excerpt weighted towards active compounds, which were near 11% of everything screened.
IMPase Li inh: qHTS Assay for Identifying the Cell-Membrane Permeable IMPase Inhibitors: Potentiation with Lithium; hit rate 0.35% among 210,000; CHO-M1 cells, IP1 TR-FRET (IP-One), carbachol + lithium; Potency, µM (doses to about 59.4 µM), actives largely listed as inhibitors; active means well fitted curve in the direction sought with a large enough effect; inconclusive means small, poorly fitted or top-dose-only effect, or another doubt; inactive means no such curve, though single readings can be large; an effect the other way counts as inactive or inconclusive;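 further: IP1 builds up when IMPase is blocked and the TR-FRET signal falls; nearly all actives have a fitted effect of over 50% in size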
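Test compounds were applied to CHO-M1 cells previously cultured for 16–30 h at 2000 per well. A small lithium amount accompanied them; after 30 min at 37C, IP1 was quantified by TR-FRET.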
ALDH1A1 block: qHTS Assay for Inhibitors of Aldehyde Dehydrogenase 1 (ALDH1A1); Aldehyde dehydrogenase 1A1 (Homo sapiens), P00352; Purified ALDH1A1, NADH fluorescence, propionaldehyde substrate; Potency, µM (titrated, usually from 75.3 µM), most hits filed as inhibitors; hit rate 7.3% among 220,000
Target sequence (P00352 whole entry, looked up): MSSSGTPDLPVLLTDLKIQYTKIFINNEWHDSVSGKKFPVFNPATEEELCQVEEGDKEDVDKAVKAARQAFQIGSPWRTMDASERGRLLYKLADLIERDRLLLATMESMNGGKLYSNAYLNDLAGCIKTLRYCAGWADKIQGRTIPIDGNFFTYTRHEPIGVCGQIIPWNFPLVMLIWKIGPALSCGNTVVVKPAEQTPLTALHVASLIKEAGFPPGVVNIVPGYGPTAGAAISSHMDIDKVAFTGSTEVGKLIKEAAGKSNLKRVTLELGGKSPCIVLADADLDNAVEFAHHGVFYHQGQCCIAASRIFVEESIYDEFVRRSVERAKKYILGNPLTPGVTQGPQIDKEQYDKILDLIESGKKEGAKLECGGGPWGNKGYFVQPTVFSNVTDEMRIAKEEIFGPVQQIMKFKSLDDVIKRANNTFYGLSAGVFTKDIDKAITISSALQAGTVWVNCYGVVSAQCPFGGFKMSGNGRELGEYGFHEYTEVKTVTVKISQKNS
NPSR antag: qHTS Assay for Antagonists of the Neuropeptide S Receptor: cAMP Signal Transduction; AID 1461, 2008; CHO-NPSR cells, cAMP TR-FRET, antagonist mode; Potency, µM (series often up to 38.3 µM), hits mostly inhibitors; hit rate 1% among 220,000; active means well fitted curve in the direction sought with a large enough effect; inconclusive means small, poorly fitted or top-dose-only effect, or another doubt; inactive means no such curve, though single readings can be large; an effect the other way counts as inactive or inconclusive; further: nearly all actives have a fitted effect of over 50% in size
IMPase cell inh: qHTS Assay for Identifying the Cell-Membrane Permeable IMPase Inhibitors; Inositol monophosphatase 1 (Rattus norvegicus), P97697; AID 901, 2007; CHO-M1 cells, IP1 accumulation, HTRF TR-FRET ratio; inhibition (IP1 accumulation), % at 46.1 µM; 120,000 tested, under 10 active; active means well fitted curve in the direction sought with a large enough effect in the signal ratio, not every such curve was filed as active; inconclusive means small, poorly fitted or top-dose-only effect, or a change in a side signal; inactive means no such curve, though single readings can be large or run the other way; the % refers to the signal ratio;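 further: cells stimulated with carbachol in lithium chloride buffer; higher means more IMPase inhibition seen as more IP1 and lower FRET ratio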
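The IP-One HTRF competitive assay in carbachol-stimulated CHO-M1 cells quantifies cellular IP1. Compounds spanned up to 46 uM final, and activity is expressed as AC50 from concentration-response fits of the ratio and donor data.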
PNC assembly inh: High Content Assay for Compounds that inhibit the Assembly of the Perinucleolar Compartment | activity change (PNC), negative = inhibition, % at 10 µM | PC3M PTB-GFP, PNC prevalence imaging, 16 h; stronger effect = lower value | hit rate 3.1% among 140,000;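 active means readout at or below -70, meaning at least 70% loss of cells showing the perinucleolar compartment, a nuclear body marking cancer cells; inconclusive means readout between -30 and a set limit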
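Read-out is percentage of cells bearing a perinucleolar compartment, from automated 20x imaging of fixed, Hoechst-stained PC3M PTB-GFP cells. Cells were seeded 4 h, then exposed 16 h to compound (23 nl of library stock) in duplicate plates.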
HPGD block: qHTS Assay for Inhibitors of HPGD (15-Hydroxyprostaglandin Dehydrogenase) | Potency, µM, hits mostly inhibitors | purified HPGD, NADH fluorescence kinetic, PGE2 substrate | 15-hydroxyprostaglandin dehydrogenase [NAD(+)] (Homo sapiens), P15428 | hit rate 4.3% among 150,000
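NADH formation kinetics: reaction with 30 uM PGE2 and 1 mM NAD+ (final), 20 nM enzyme, Tris-HCl pH 8 with Tween 20, after 15 min compound preincubation at room temperature. Fluorescence change, last versus first of five reads.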
Hits are given with their value; n = inactive; u = inconclusive; x = no result given; [ ] = another dose, or the depositor's remark. Unless noted, the call rests on the fitted dose curve; in most records, active means well fitted inhibition curve with a large enough effect (not every such curve was filed as active); inconclusive means small, poorly fitted or top-dose-only effect, or another doubt; inactive means no such curve, though single readings can be large or run the other way.

SMILES	IMPase Li inh	ALDH1A1 block	NPSR antag	IMPase cell inh	PNC assembly inh	HPGD block
O=C(/C=C/c1cccc([N+](=O)[O-])c1)NCCSCc1ccc(Cl)cc1	n	22.4µM	n	x	n	n
S=C(c1ccc(-c2cccc(Cl)c2)o1)N1CCOCC1	n	11.2µM	n	n	n	22.4µM
O=C(COc1ccc([N+](=O)[O-])cc1)N/N=C/c1cc([N+](=O)[O-])ccc1N1CCOCC1	n	3.5µM	n	n	n	n
CC(=O)c1ccc(NC(=O)CSc2nnc(-c3ccco3)c(-c3ccco3)n2)cc1	n	1.4µM	n	x	x	x
Nc1nc(SCC(=O)Nc2cc(-c3ccccc3)nn2-c2ccccc2)n[nH]1	n	10µM	n	n	u	n
COc1cc(/C=C2\SC(=Nc3cccnc3)NC2=O)cc(OC)c1OC	x	n	n	x	x	x
Cc1ccc(NC(=O)CSc2nn(-c3ccc(Cl)cc3)c(=S)s2)cc1S(=O)(=O)N(C)C	n	14.1µM	n	x	n	u
O=C1CSC(=Nc2ccc(Cl)cc2)N1Cc1ccco1	x	x	n	x	x	x
Clc1ccc(-n2ncc3c(NCc4cccs4)ncnc32)cc1	n	1.6µM	n	n	u	n
COc1ccc(N/N=C(C)/C(=N/O)C(=O)Nc2ccccc2)cc1	n	14.1µM	n	x	x	x
Oc1ccccc1-c1cc(-c2ccco2)[nH]n1	n	14µM	n	n	n	u
O=C(CN1C(=O)CSc2ccc(S(=O)(=O)N3CCOCC3)cc21)NCCCN1CCOCC1	n	n	n	x	x	x
CN1CC=C2C(C#N)=C(N)C(C#N)(C#N)C(c3ccsc3)C2C1 (configuration not stated)	n	u	n	n	u	u
CCCCNC(=O)c1sc(=S)n2c1[nH]c(=O)c1ccccc12	n	u	n	n	n	n
COc1ccc(Oc2ncc3nc(-c4ccccc4)c(=O)n(C[C@H]4CCCO4)c3n2)cc1	n	u	x	x	x	x
COc1cc(C(=O)NNC(=S)NC(=O)c2ccccc2C)cc(OC)c1OC	n	n	n	x	n	n
Cc1cc(C)nc(SCC(=O)N/N=C\c2sccc2C)n1	n	n	n	n	n	n
CC1CCN(C(=O)c2ccc(NC(=O)C3CCCO3)cc2)CC1 (configuration not stated)	n	u	n	n	u	0.71µM
CCC(NC(=O)CCCc1ccccc1)c1ccccc1 (configuration not stated)	n	n	n	x	n	n
COc1ccc(C(=O)Nc2nc3ccc(S(C)(=O)=O)cc3s2)cc1	u	u	u	u	n	u
Cc1[nH]c2ccccc2c1Cc1nnc(SCCC#N)o1	n	n	n	n	-100.0	n
Cc1cc(Nc2c(C)n(C)n(-c3ccccc3)c2=O)n2c(nc3cc(F)c(F)cc32)c1C#N	x	x	n	x	x	x
CCc1ccccc1NC1Nc2cc(C)nn2S1 (configuration not stated)	n	u	n	x	x	x
CCOC(=O)C1=C(c2cccc(F)c2)NC(=S)NC1C (configuration not stated)	n	1.6µM	n	n	n	n
NC(=O)N/N=C/CCc1ccccc1	x	x	n	x	x	x
SMILES	IMPase Li inh	ALDH1A1 block	NPSR antag	IMPase cell inh	PNC assembly inh	HPGD block
COc1ccc(/C=C(\C#N)C(=O)OCC(=O)NCc2ccccc2)cc1	n	u	n	x	n	u
Brc1ccc2oc3c(N4CCOCC4)ncnc3c2c1	n	n	n	n	n	u
O=C1/C(=C/c2cccs2)COc2ccccc21	n	n	n	n	n	25µM
CCCc1ccc(OCCNC(C)=O)cc1	n	u	n	n	n	n
COC(=O)c1ccc(CN(C(C)=O)c2ccccc2)o1	n	20µM	n	n	n	n
O=c1[nH]c2cc3c(cc2cc1CN(Cc1cccs1)Cc1nnnn1Cc1ccco1)OCCO3	n	u	u	n	u	u
Cc1ccc(S(=O)(=O)NCc2ccc(C(=O)N3CCN(Cc4ccccc4)CC3)cc2)cc1	n	11µM	n	n	n	n
O=C(NNC(=O)C1C2CCC(C2)C1C(=O)O)c1ccc(Br)o1 (configuration not stated)	n	n	n	x	n	n
N#Cc1ccc(N=c2ssnc2Cl)cc1	n	1.6µM	u	n	u	2µM
CC(=O)c1cccc(NC(=S)NC(=O)c2ccccc2)c1	n	u	n	x	n	u
O=C(NC(=S)Nc1ccccc1N1CCCCC1)c1ccccc1	n	19µM	u	x	x	x
CC1(C)C(=O)NC2=C1C(=O)C(=O)c1ccccc12	n	28µM	x	u	x	n
Cc1ccc(NC(=O)C(=O)NCCN2CCN(S(C)(=O)=O)CC2)cc1C	n	u	n	x	x	x
O=c1cc(N2CCc3ccccc32)[nH]c(=O)n1-c1ccc(Br)cc1	n	u	n	n	n	28µM
COc1ccc(S(=O)(=O)N2CCCOC2CNC(=O)C(=O)NCc2ccco2)cc1C (configuration not stated)	n	n	n	x	x	x
CCCCN1C(=O)C(O)(CC(=O)c2ccc(CC)cc2)c2cc(Br)ccc21 (configuration not stated)	x	x	x	n	x	x
Cc1ccc(NC(N)=S)cc1	n	n	n	x	n	n
Cc1cc(NC(=O)CSc2nc3c(sc4ccccc43)c(=O)n2CCCN2CCOCC2)n[nH]1	u	n	n	n	-83	n
CCSc1nnc([C@H](Cc2c[nH]c3ccccc23)NC(=O)OC(C)(C)C)o1	n	n	n	n	n	n
O=S(=O)(CCN1C=CC(C(F)(F)F)=NCC1)c1ccc(Cl)cc1Cl	x	13µM	n	x	x	x
CCCS(=O)(=O)N1CCCC(C(=O)NC2CCCC(C)C2C)C1 (configuration not stated)	n	n	n	n	-82	n
